Compounds without any hit were thinned out: in the full panel of roughly 83,000, 20% have a hit.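 A percent growth of 40 corresponds to 60% growth inhibition; 0 means no net growth; -100 means all cells died. Active threshold: below 10.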 Unmarked numbers belong to inactive results. Calls of active or inactive are those of the source.

The test system of the first assay is SW-620 colon. Nature of the assay: NCI-60 one-dose screen, 48 h (100 = growth as untreated, 0 = no growth, -100 = all killed). To be noted: 10 µM unless noted.
Regarding `Cc1cc(N2CCN(C)CC2)nc(N(CCNc2ccnc3cc(Cl)ccc23)Cc2ccco2)n1`, the growth was 38.2%.
With `COc1cc2c3c(c4c5ccccc5[nH]c4c2c(OC)c1OC)C(=O)N(O)C3=O`, the growth is 49%.
On the same count and under the same terms, in the case of `COc1ccc(C2NC(=O)Nc3ccccc32)c(OC)c1` (stereo unspecified) it was 114%.
In the case of `C/C(=N\Nc1cc(C)c2cc(C)ccc2n1)c1ccccn1`, the growth is -81.3% (active).
On the same count and under the same terms, as for `CC(C)=CCC[C@](C)(O)[C@H]1CC[C@]2(C)[C@@H]1CC[C@@H]1[C@@]3(C)C/C(=C/c4ccc(Br)cc4)C(=O)C(C)(C)[C@@H]3CC[C@]12C`, the figure is 82.2%; as for `CCOC(=O)N1CCN(CCCCOc2ccc(C(C)(C)CC)cc2)CC1`, 101%; as for `COC(=O)CCCCCn1c2ccccc2c2c3c(c4c5ccccc5[nH]c4c21)C(=O)N(O)C3=O`, 48.7%.
On to `Fc1ccc(Nc2nnc(-c3ccc(Cl)cc3)o2)cc1`, for which the growth is 105%.
Still for that read-out and setting: as for `C/C(=N\Nc1ccc2ccccc2n1)c1ccccn1`, the figure is 10.3%; as for `C=C1C(=O)O[C@H]2[C@H]1CC/C(Cn1cc(-c3ccc(F)cc3)nn1)=C\CC[C@@]1(C)O[C@@H]21`, -40.6% (active).
As for `CSc1ccc(N(C)c2nc(C)nc3c2CCC3)cc1`, the growth was 28.1%.
For `Cc1ccc(-c2nc([P+](c3ccccc3)(c3ccccc3)c3ccccc3)c(N3CCOCC3)o2)cc1`, the growth is 9.9% (active).
Regarding `Fc1ccc2c(c1)c(-c1nc(-c3c[nH]c4ncccc34)cs1)cn2CCCN1CCCCC1`, the growth is -34.9% (active).
For the compound `CCCC1CCCCN1C(=O)OCC(C)C` (stereo unspecified), the growth is 98.4%.
For the compound `Cc1ccc(-c2nc3ccc(Cl)cc3c(=O)n2N2C(=O)CSC2c2ccccc2Cl)cc1` (stereo unspecified), the growth was 77.8%.
As to `Nc1ccc(Br)cn1`, the growth is 104%.
Regarding `COc1ccc(-c2nc(SCC(=O)Nc3ccc(C(C)=O)cc3)[nH]c(=O)c2C#N)cc1`, the growth is 112%.
With `Nc1ccc(Cl)cn1`, the growth is 102%.
On the same count and under the same terms, in the case of `CCN1CCN(c2nc(C)cc(N(CCCNc3ccnc4cc(Cl)ccc34)Cc3ccco3)n2)CC1` it was 39.3%; in that of `CCc1ccccc1NC(=O)c1sc2nc3c(cc2c1N)CCCC3`, 26.7%.
For `N#CCCCCCn1c2ccccc2c2c3c(c4c5ccccc5n(CCCCCC#N)c4c21)C(=O)N(O)C3=O`, the growth is 106%.
As for `CCC(=O)c1c(C)[nH]c(C)c1C`, the growth is 52.3%.
As to `O=C1NC(=Nc2ccc(S(=O)(=O)Nc3nccs3)cc2)S/C1=C\c1coc2ccccc2c1=O`, the growth is 99.7%.
Same read-out and setting: as for `O=C(NC(Cc1cn(Cc2ccccc2)cn1)C(=O)O)OCC1c2ccccc2-c2ccccc21` (stereo unspecified), the figure is 104%.
Regarding `Cn1cc(-c2csc(-c3c[nH]c4ccc(F)cc34)n2)c2cccnc21`, the growth was 26.5%.
Take `O=C1C(=O)N(CCCCn2cc(-c3ccccc3)nn2)c2ccccc21`: the growth is 104%.
Consider `CCCCC(=O)OC1CCCCC1C` (stereo unspecified), for which the growth was 105%.
For the compound `Cc1ccc(N(CC(=O)Nc2ccc(S(=O)(=O)NC3CCN(C)CC3)cc2)S(=O)(=O)c2ccc(Cl)cc2)cc1`, the growth is 10.1%.
On to `COc1ccc2c(c1)C(Br)=C(CCO)C2c1ccccc1` (stereo unspecified), for which the growth is 73.2%.
With `C#Cc1cc2c(N)c(C(=O)c3cc(OC)c(OC)c(OC)c3)[nH]c2cc1OC`, the growth was 18.4%.
Take `COc1cnc2c(c1)C(=O)c1c-2n(CCCNC2=NCCS2)c(=O)c2cc([N+](=O)[O-])ccc12`: the growth was -59% (active).
Take `CN1CCN(CC#CCn2c3c(c4ccccc42)C[C@]2(C)[C@H]4CC[C@@H]5[C@H]6[C@H]7OC(=O)[C@@]6(CCC7(C)C)CC[C@@]5(C)[C@]4(C)CC[C@H]2C3(C)C)CC1`: the growth is 91.2%.
Same read-out and setting: as for `Cc1nc([P+](c2ccccc2)(c2ccccc2)c2ccccc2)c(Sc2sc(-c3ccccc3)nc2[P+](c2ccccc2)(c2ccccc2)c2ccccc2)o1`, the figure is 9.8% (active).
As for `CN(CSc1ccc(Cl)cc1)c1ccc(CSc2ccc(Cl)cc2)cc1`, the growth was 67.5%.
For the compound `O=S(=O)(NCCNc1cc(-c2cn(-c3ccccc3)nc2-c2cccc(O)c2)ccn1)c1ccc(F)cc1`, the growth was 18.8%.
On the same count and under the same terms, as for `O=C1CNCCN1`, the figure is 104%.
Regarding `COc1ccc(O)c(-c2cc(-c3ccc(Cl)cc3)c(C#N)c(=O)[nH]2)c1`, the growth is 74.7%.
On the same count and under the same terms, in the case of `CCN(CC)c1ccc(/C=C/c2cc(C)c3ccccc3n2)cc1` it was 22.3%.

The test system of another assay is MCF7 breast. The assay is described as above. As to conditions: 10 µM unless noted.
Turning to `Cc1cc(N2CCN(C)CC2)nc(N(CCNc2ccnc3cc(Cl)ccc23)Cc2ccco2)n1`, the growth was 17.1%.
With `COc1cc2c3c(c4c5ccccc5[nH]c4c2c(OC)c1OC)C(=O)N(O)C3=O`, the growth is 20.4%.
As for `COc1ccc(C2NC(=O)Nc3ccccc32)c(OC)c1` (stereo unspecified), the growth is 84.6%.
For `C/C(=N\Nc1cc(C)c2cc(C)ccc2n1)c1ccccn1`, the growth was -76.1% (active).
Same read-out and setting: as for `CC(C)=CCC[C@](C)(O)[C@H]1CC[C@]2(C)[C@@H]1CC[C@@H]1[C@@]3(C)C/C(=C/c4ccc(Br)cc4)C(=O)C(C)(C)[C@@H]3CC[C@]12C`, the figure is 82.2%.
Take `CCOC(=O)N1CCN(CCCCOc2ccc(C(C)(C)CC)cc2)CC1`: the growth is 103%.
Turning to `COC(=O)CCCCCn1c2ccccc2c2c3c(c4c5ccccc5[nH]c4c21)C(=O)N(O)C3=O`, the growth is 13.1%.
`Fc1ccc(Nc2nnc(-c3ccc(Cl)cc3)o2)cc1`: the growth is 75.4%.
Same read-out and setting: in the case of `C/C(=N\Nc1ccc2ccccc2n1)c1ccccn1` it was 8.28% (active); in that of `C=C1C(=O)O[C@H]2[C@H]1CC/C(Cn1cc(-c3ccc(F)cc3)nn1)=C\CC[C@@]1(C)O[C@@H]21`, -55.6% (active).
`CSc1ccc(N(C)c2nc(C)nc3c2CCC3)cc1`: the growth was 16%.
For the compound `Cc1ccc(-c2nc([P+](c3ccccc3)(c3ccccc3)c3ccccc3)c(N3CCOCC3)o2)cc1`, the growth was 2.74% (active).
Turning to `Fc1ccc2c(c1)c(-c1nc(-c3c[nH]c4ncccc34)cs1)cn2CCCN1CCCCC1`, the growth is 21.6%.
In the case of `CCCC1CCCCN1C(=O)OCC(C)C` (stereo unspecified), the growth is 100%.
`Cc1ccc(-c2nc3ccc(Cl)cc3c(=O)n2N2C(=O)CSC2c2ccccc2Cl)cc1` (stereo unspecified): the growth is 94.1%.
For `Nc1ccc(Br)cn1`, the growth was 110%.
For `COc1ccc(-c2nc(SCC(=O)Nc3ccc(C(C)=O)cc3)[nH]c(=O)c2C#N)cc1`, the growth is 97.5%.
Same read-out and setting: as for `Nc1ccc(Cl)cn1`, the figure is 94.7%; as for `CCN1CCN(c2nc(C)cc(N(CCCNc3ccnc4cc(Cl)ccc34)Cc3ccco3)n2)CC1`, 32.3%.
Take `CCc1ccccc1NC(=O)c1sc2nc3c(cc2c1N)CCCC3`: the growth is 19.8%.
Same read-out and setting: as for `N#CCCCCCn1c2ccccc2c2c3c(c4c5ccccc5n(CCCCCC#N)c4c21)C(=O)N(O)C3=O`, the figure is 72.2%; as for `CCC(=O)c1c(C)[nH]c(C)c1C`, 61.1%; as for `O=C1NC(=Nc2ccc(S(=O)(=O)Nc3nccs3)cc2)S/C1=C\c1coc2ccccc2c1=O`, 88%.
Consider `O=C(NC(Cc1cn(Cc2ccccc2)cn1)C(=O)O)OCC1c2ccccc2-c2ccccc21` (stereo unspecified), for which the growth is 104%.
With `Cn1cc(-c2csc(-c3c[nH]c4ccc(F)cc34)n2)c2cccnc21`, the growth is 19.3%.
`O=C1C(=O)N(CCCCn2cc(-c3ccccc3)nn2)c2ccccc21`: the growth is 94.9%.
For `CCCCC(=O)OC1CCCCC1C` (stereo unspecified), the growth is 103%.
In the case of `Cc1ccc(N(CC(=O)Nc2ccc(S(=O)(=O)NC3CCN(C)CC3)cc2)S(=O)(=O)c2ccc(Cl)cc2)cc1`, the growth is 39%.
Consider `COc1ccc2c(c1)C(Br)=C(CCO)C2c1ccccc1` (stereo unspecified), for which the growth is 58.8%.
With `C#Cc1cc2c(N)c(C(=O)c3cc(OC)c(OC)c(OC)c3)[nH]c2cc1OC`, the growth was 19.7%.
With `COc1cnc2c(c1)C(=O)c1c-2n(CCCNC2=NCCS2)c(=O)c2cc([N+](=O)[O-])ccc12`, the growth is -51.3% (active).
`CN1CCN(CC#CCn2c3c(c4ccccc42)C[C@]2(C)[C@H]4CC[C@@H]5[C@H]6[C@H]7OC(=O)[C@@]6(CCC7(C)C)CC[C@@]5(C)[C@]4(C)CC[C@H]2C3(C)C)CC1`: the growth was 67.7%.
As for `Cc1nc([P+](c2ccccc2)(c2ccccc2)c2ccccc2)c(Sc2sc(-c3ccccc3)nc2[P+](c2ccccc2)(c2ccccc2)c2ccccc2)o1`, the growth was 8.1% (active).
With `CN(CSc1ccc(Cl)cc1)c1ccc(CSc2ccc(Cl)cc2)cc1`, the growth was 51.8%.
The same measure, in the same setting: as for `O=S(=O)(NCCNc1cc(-c2cn(-c3ccccc3)nc2-c2cccc(O)c2)ccn1)c1ccc(F)cc1`, the figure is 10.7%; as for `O=C1CNCCN1`, 89.3%.
As for `COc1ccc(O)c(-c2cc(-c3ccc(Cl)cc3)c(C#N)c(=O)[nH]2)c1`, the growth is 46.6%.
On to `CCN(CC)c1ccc(/C=C/c2cc(C)c3ccccc3n2)cc1`, for which the growth was 21.2%.

These data come from PubChem BioAssay (NCI).
